# PubChem BioAssay (EPA / NIEHS)
# Records with an inconclusive call do not appear. Calls of active or inactive are those of the source. The calls were made as follows, unless noted: active = hit-call score of the fitted dose curve at least 0.9, where 1 is the maximum; inconclusive = response in the unintended direction; inactive = score below 0.9.
# What was measured:
# [1] = biological target: frog Thyroid hormone Receptor alpha (TRa), thra-a (gene 397942) (UniProt P15204); assay: ATG_frTRa_XSP2: Attagene TRANS-FACTORIAL Multi-Species (XSP2) HepG2 Assay for frog Thyroid hormone Receptor alpha (TRa) (AID 2283839)
# Sequence of frog Thyroid hormone Receptor alpha (TRa), thra-a (gene 397942) (P15204 whole entry, looked up, the tested form may be a part): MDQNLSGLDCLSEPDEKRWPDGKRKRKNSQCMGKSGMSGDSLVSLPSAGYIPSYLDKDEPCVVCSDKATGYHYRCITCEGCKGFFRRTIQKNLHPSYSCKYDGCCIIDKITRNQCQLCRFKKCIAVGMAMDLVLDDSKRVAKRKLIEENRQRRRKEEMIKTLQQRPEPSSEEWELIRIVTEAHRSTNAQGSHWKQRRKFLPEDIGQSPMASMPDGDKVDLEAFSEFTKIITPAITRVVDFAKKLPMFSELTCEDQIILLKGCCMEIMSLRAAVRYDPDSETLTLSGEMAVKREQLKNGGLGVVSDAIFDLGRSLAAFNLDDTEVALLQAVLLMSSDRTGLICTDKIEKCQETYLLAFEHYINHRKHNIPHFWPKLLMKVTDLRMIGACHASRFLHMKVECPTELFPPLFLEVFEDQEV
# Procedure, shortened: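 HepG2 transiently transfected with multiplexed GAL4-UAS reporters driven by frog TRa-Gal4 chimeras; 24 h chemical exposure. Reporter mRNA quantified by RT-PCR, FAM labelling, HpaI digestion and capillary electrophoresis; gain of signal versus DMSO.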
# [2] = test system: Sodium/Iodide Symporter (NIS), SLC5A5 (gene 6528); assay: CPHEA_Stoker_NIS_Inhibition_RAIU: CPHEA's Radioactive Iodide Uptake (RAIU) Assay for Sodium/Iodide Symporter (NIS) Inhibition, Stoker and Laws Labs (AID 2283841)
# Protocol: CPHEA_Stoker_NIS is a cell-based, single-readout assay that uses hNIS-HEK293T-EPA, a novel human kidney cell line expressing human NIS, with measurements taken at 2 hours after chemical dosing in a 96-well plate. This radioactive iodide uptake (RAIU) assay is used to identify inhibitors of NIS-mediated iodide uptake. A parallel cytoxicity assay (Cell Titer Glo, Promega) was also run in the same cell line.CPHEA_Stoker_NIS_Inhibition_RAIU is one of 2 assay components measured from the CPHEA_Stoker_NIS assay. It is designed to make measurements of radioactive substrate uptake to understand transporter function, as detected with 125-i signals by MicroBeta radioactivity plate reader technology.Data from the assay component CPHEA_Stoker_NIS_Inhibition_RAIU was analyzed at the endpoint, CPHEA_Stoker_NIS_Inhibition_RAIU, in the positive analysis fitting direction relative to DMSO as the negative control and baseline of activity. Measures of radioactive substrate uptake for loss-of-signal activity can be used to understand the effects on transporter function at the pathway level as they relate to the sodium-iodide symporter, gene SLC5A5. To generalize the intended target to other relatable targets, this assay endpoint is annotated to the transporter intended target family, where the subfamily is sodium-iodide symporter (NIS).
# hNIS-HEK293T-EPA cells were seeded with a MultiFlo FX dispenser (BioTek, Winooski, VT) into ScintiPlate-96 microplates (Perkin Elmer, Waltham, MA) at a density of 4.0x10^4 cells per well in 200uL growth media and incubated for 40 hours before experimentation. On day of the assay, carrier-free 125I (Perkin-Elmer, Waltham, MA; specific activity: 17.4Ci/mg) was diluted with Hanks' balanced salt solution (Sigma, St. Louis, MO) supplemented with 10mM HEPES (uptake buffer; pH 7.4) at 5uCi/mL (288pg 125I/mL uptake buffer; 2.30nM). The assay was initiated by washing cells twice with 200uL uptake buffer using a 96-well Tecan HydroSpeed plate washer (Tecan, Mannedorf, Switzerland). Uptake buffer (59.7uL) was then added back to each well. Chemical samples (350nL at 200X) were administered using the HDR tool as previously described to achieve a 1X chemical/0.5% final DMSO concentration with subsequent addition of 10uL of 125I dilution (final [125I]: 329pM; 2.88pg/well) for a final reaction volume of 70uL/well. Cells were incubated at room temperature for 2 hours and then washed twice with 200uL ice cold uptake buffer. All uptake buffer was aspirated from wells, plates were sealed, and read on a MicroBeta2 plate reader (Perkin Elmer, Waltham, MA) using a detection protocol to measure CPM corresponding to intracellular 125I concentration. Each chemical concentration (0.001, 0.01, 0.1, 1.0, 10, and 100uM) was assayed in triplicate with three independent biological replicate plates (3 sequential cell passages). Additionally, a concentration response of NaClO4 (0.001, 0.01, 0.1, 1.0, 10, and 100uM) served as a positive control inhibition curve on each RAIU assay plate. DMSO control wells were assayed on each plate as a measure of maximum iodide uptake for normalization and determination of intra- and inter-assay variation. (Toxicol In Vitro, 2017, 40:66-78).
# [3] = CPHEA_Stoker_NIS_Cytotoxicity: Cytotoxicity Assessment for CPHEA's Radioactive Iodide Uptake (RAIU) Assay for Sodium/Iodide Symporter (NIS) Inhibition, Stoker and Laws Labs (AID 2283897)
# Procedure, shortened: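 ATP luminescence (Cell Titer Glo) measured viability, with loss of signal normalized to DMSO controls. Cells: hNIS-HEK293T-EPA, seeded 40 hours prior. Dosing: 0.001–100uM, 2 hours, room temperature, uptake buffer pH 7.4.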
# [4] = CEETOX_H295R_11DCORT_noMTC: CeeTox H295R High-throughput Steroidogenesis Assay for 11-Deoxycortisol (11DCORT), maximum tolerated concentration (MTC) filtered results only (AID 2283911; active = hit-call score of the fitted dose curve at least 0.9, where 1 is the maximum; inactive = score below 0.9); conditions: actives raise or lower the signal
# Procedure, shortened: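 H295R cells were prestimulated 48 h with 10 uM forskolin, then exposed 48 h to chemical (0.1% DMSO final). 11-Deoxycortisol in the medium was measured by MTBE extraction and HPLC-MS/MS, with bidirectional fitting versus DMSO and no MTC filtering of concentrations.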
# [5] = CEETOX_H295R_OHPREG_noMTC: CeeTox H295R High-throughput Steroidogenesis Assay for OH-Pregnenolone (OHPREG), maximum tolerated concentration (MTC) filtered results only (AID 2283912; active = hit-call score of the fitted dose curve at least 0.9, where 1 is the maximum; inactive = score below 0.9); conditions: actives raise or lower the signal
# Procedure, shortened: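 Steroidogenesis in H295R cells (OECD 456, modified): after 48 h forskolin priming and 48 h chemical treatment, secreted 17alpha-hydroxypregnenolone is measured by HPLC-MS/MS. Activity is fitted in both directions against DMSO; concentrations are not filtered by MTT-based MTC.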
# [6] = CEETOX_H295R_OHPROG_noMTC: CeeTox H295R High-throughput Steroidogenesis Assay for OH-Progesterone (OHPROG), maximum tolerated concentration (MTC) filtered results only (AID 2283914; active = hit-call score of the fitted dose curve at least 0.9, where 1 is the maximum; inactive = score below 0.9); conditions: actives raise or lower the signal
# Protocol: (§1) CEETOX_H295R is a cell-based, multiplexed-readout assay that uses H295R, a human adrenal gland cell line, with measurements taken at 48 hours after chemical dosing in a 96-well plate.CEETOX_H295R_OHPROG_noMTC is one of 12 assay component(s) measured or calculated from the CEETOX_H295R assay (11 hormones and 1 viability assay). It is designed to make measurements of hormone induction, a form of inducible reporter, as detected with […] by HPLC-MS-MS technology. The concentrations for these components have not been pre-filtered for the maximum tolerated concentration (MTC) based on the MTT assay (_noMTC).Data from the assay component CEETOX_H295R_OHPROG_noMTC was analyzed into 1 assay endpoint. This assay endpoint, CEETOX_H295R_OHPROG_noMTC, was analyzed with bidirectional fitting relative to DMSO as the negative control and baseline of activity. […]
# Cell culture and media preparation procedures were conducted in accordance with OECD Test No. 456 guidelines, with minor modifications. […] For steroid quantification, media samples were shipped to OpAns, LLC (Durham, NC) on dry ice, and samples were thawed to room temperature prior to liquid-liquid extraction. […] Steroid hormones were separated by HPLC, eluted using a reverse phase C18 gradient with electrospray positive ionization, followed by quantification by tandem mass spectrometry (MS/MS). Data were acquired on a MassHunter Workstation Acquisition version B03.01 (Agilent Technologies, Inc.) and processed using MassHunter Quantitative Analysis for QQQ. Accuracy was determined for each hormone analyte from 3 standards to determine upper and lower limits of quantification (ULOQ and LLOQ, respectively) using a 7-point standard curve. Precision and accuracy of the extraction and quantification methods were calculated as the percent relative standard deviation (%RSD) of the spiked standards and percent spiked standard recovered, respectively. […] Test medium was removed following chemical exposure, and cell viability was evaluated in the same wells by MTT. […]
# [7] = CEETOX_H295R_CORTISOL_noMTC: CeeTox H295R High-throughput Steroidogenesis Assay for Cortisol, maximum tolerated concentration (MTC) filtered results only (AID 2283916; active = hit-call score of the fitted dose curve at least 0.9, where 1 is the maximum; inactive = score below 0.9); conditions: actives raise or lower the signal
# Protocol: as §1, with “plate.CEETOX_H295R_CORTISOL_noMTC” for “plate.CEETOX_H295R_OHPROG_noMTC”, “CEETOX_H295R_CORTISOL_noMTC” for “CEETOX_H295R_OHPROG_noMTC”, “CEETOX_H295R_CORTISOL_noMTC,” for “CEETOX_H295R_OHPROG_noMTC,”
# (§2) Cell culture and media preparation procedures were conducted in accordance with OECD Test No. 456 guidelines, with minor modifications. […] For steroid quantification, media samples were shipped to OpAns, LLC (Durham, NC) on dry ice, and samples were thawed to room temperature prior to liquid-liquid extraction. […] Steroid hormones were separated by HPLC, eluted using a reverse phase C18 gradient with electrospray positive ionization, followed by quantification by tandem mass spectrometry (MS/MS). […]
# [8] = CEETOX_H295R_CORTIC_noMTC: CeeTox H295R High-throughput Steroidogenesis Assay for Corticosterone (CORTIC), maximum tolerated concentration (MTC) filtered results only (AID 2283917; active = hit-call score of the fitted dose curve at least 0.9, where 1 is the maximum; inactive = score below 0.9); conditions: actives raise or lower the signal
# Protocol: as §1, with “plate.CEETOX_H295R_CORTIC_noMTC” for “plate.CEETOX_H295R_OHPROG_noMTC”, “CEETOX_H295R_CORTIC_noMTC” for “CEETOX_H295R_OHPROG_noMTC”, “CEETOX_H295R_CORTIC_noMTC,” for “CEETOX_H295R_OHPROG_noMTC,”
# as §2
# [9] = CEETOX_H295R_DOC_noMTC: CeeTox H295R High-throughput Steroidogenesis Assay for DOC, maximum tolerated concentration (MTC) filtered results only (AID 2283918; active = hit-call score of the fitted dose curve at least 0.9, where 1 is the maximum; inactive = score below 0.9); conditions: actives raise or lower the signal
# Procedure, shortened: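 11-Deoxycorticosterone secreted by human adrenal H295R cells quantified by HPLC-MS/MS after 48 h chemical exposure (0.1% DMSO), following 48 h 10 uM forskolin prestimulation. Concentrations not filtered by MTT-derived MTC; bidirectional fitting.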
smiles,measurement,setting,value
CC(=O)C(C)=CC1C(C)=CCCC1(C)C (stereo not given),outcome,[1],inactive
NC(=O)Cn1c(=O)cc(CCN2CCN(c3nccc4sccc34)CC2)c2ccc(F)cc21,outcome,[2],inactive
same,outcome,[3],inactive
CCCCC(CC)COC(=O)CC(C(=O)OCC(CC)CCCC)S(=O)(=O)O (stereo not given),outcome,[2],inactive
same,outcome,[3],inactive
O=C(N[C@@H](Cc1ccccc1)[C@@H](O)C(=O)N1C[C@@H](O)[C@@H](O)C1)c1cc2cc(Cl)ccc2[nH]1,outcome,[3],inactive
O=c1c(O)c(-c2ccc(O)c(O)c2)oc2cc(O)cc(O)c12,outcome,[2],inactive
same,outcome,[3],inactive
Cc1oc(-c2ccccc2)nc1CCOc1cccc2c1ccn2CCC(=O)O,outcome,[3],inactive
same,AC50,[4],9.6 µM (active)
same,outcome,[5],inactive
same,outcome,[6],inactive
same,outcome,[7],inactive
same,outcome,[8],inactive
same,AC50,[9],6.44 µM (active)
O=C(OCCCCCOC(=O)c1ccccc1)c1ccccc1,outcome,[3],inactive
same,outcome,[4],inactive
same,outcome,[5],inactive
same,outcome,[6],inactive
same,outcome,[7],inactive
same,outcome,[8],inactive
same,outcome,[9],inactive
CCCc1cc(=O)[nH]c(=S)[nH]1,outcome,[1],inactive
Nc1ccccc1N,outcome,[2],inactive
same,outcome,[3],inactive
Oc1ccc2c(c1)OC[C@@H](N1CCC(O)(c3ccc(F)cc3)CC1)[C@H]2O,outcome,[2],inactive
same,outcome,[3],inactive
COc1ccc(S(=O)(=O)N2C(=O)[C@@](c3ccccc3OC)(N3C[C@H](O)C[C@H]3C(=O)N(C)C)c3cc(Cl)ccc32)c(OC)c1,outcome,[2],inactive
same,outcome,[3],inactive
FC(F)(F)C(F)(F)C(F)(F)C(F)(F)C(F)(F)C(F)(F)CCI,outcome,[2],inactive
same,outcome,[3],inactive
CC(C)(C)c1cc(O)c(C(C)(C)C)cc1O,outcome,[1],inactive
same,outcome,[2],inactive
same,outcome,[3],inactive
CN[C@H]1CC[C@@H](c2ccc(Cl)c(Cl)c2)c2ccc(S(N)(=O)=O)cc21,outcome,[3],inactive
